Compound activity: PubChem, NMMLSC
BoNT A protease = inhibitors of Botulinum neurotoxin A light chain protease; inhibition, % at 10 µM; AID 588499; multiplex microsphere protease substrate cleavage, flow cytometry; 360,000 compounds, 0.17% hits; note: plate controls were buffer without enzyme for full effect and enzyme alone for no effect
BoNT F protease = blocks Botulinum neurotoxin F light chain protease | Multiplex microsphere protease cleavage assay, flow cytometry | inhibition, % at 10 µM | 360,000 compounds, 0.22% hits; in the data active = inhibition above about 35%, passing the limit was not always enough; inconclusive = no clear call, values can overlap the other calls; note: plate controls were buffer without enzyme for full effect and enzyme alone for no effect
Anthrax LF prot = inhibitors of Bacillus anthracis lethal factor protease; AID 588501; multiplex microsphere protease cleavage assay, LF; 360,000 compounds, 0.12% hits; inhibition, % at 10 µM; note: plate controls were buffer without enzyme for full effect and enzyme alone for no effect
Autofluor counter = compound fluorescence in toxin protease inhibitor counterscreen; compound autofluorescence counterscreen, microsphere flow cytometry; stronger effect = higher value; fluorescence intensity (concentration not given with the values); 360,000 compounds, 3.1% hits; AID 624483; in the data active = fluorescence intensity above about 16000; inconclusive = no clear call, values can overlap the other calls
* hit, by the source's call. An excerpt weighted towards active compounds, which were near 3.5% of everything screened. Cut-off read from the data, not from the text of the source, unless noted: active = inhibition above about 30%; inconclusive = no clear call, values can overlap the other calls; inactive = below that.

Results for Cc1ccc(C(=O)NNCC(=O)Nc2ccc(Cl)cc2F)cc1 ?
BoNT A protease: -1; BoNT F protease: -18; Anthrax LF prot: 3; Autofluor counter: 3219

How did CCc1ccccc1NC(=O)C(Cc1cccc(OC)c1OC)c1nn[nH]n1 (stereo not drawn) do in these assays?
BoNT A protease: 2; BoNT F protease: 4; Anthrax LF prot: -1; Autofluor counter: 15651

How did COC(=O)C1CCN(C(=O)c2ccc(Cl)c(S(=O)(=O)NCc3cccnc3)c2)CC1 do in these assays?
BoNT A protease: inconclusive; BoNT F protease: -4; Anthrax LF prot: -3; Autofluor counter: 23363*

How did O=C(CNc1ccccc1)N/N=C/c1c(O)ccc2ccccc12 do in these assays?
BoNT A protease: 6; BoNT F protease: 19; Anthrax LF prot: -4; Autofluor counter: 3707

How did Cc1cc2ccccc2c(=O)n1CC(=O)NCC(=O)N1CCN(c2ccccc2)CC1 do in these assays?
BoNT A protease: -3; BoNT F protease: -5; Anthrax LF prot: -3; Autofluor counter: 23551*

How did C=CCNC(=O)c1ccc(N(Cc2ccc(Cl)cc2)S(C)(=O)=O)cc1 do in these assays?
BoNT A protease: 1; BoNT F protease: 39*; Anthrax LF prot: 10; Autofluor counter: 3005

How did COc1ccc(-c2nnc3sc(COc4ccccc4)nn23)cc1 do in these assays?
BoNT A protease: -2; BoNT F protease: -5; Anthrax LF prot: -5; Autofluor counter: 20311*

How did CCOc1ccc(NC(=O)/C(C#N)=C\c2ccc(N3CCCC3)c(C)c2)cc1 do in these assays?
BoNT A protease: 1; BoNT F protease: -2; Anthrax LF prot: -6; Autofluor counter: 4541

What do the screens show for `COc1ccccc1/C=C/C(=O)c1c2c(c(C)[nH]c1=O)CCCC2`?
BoNT A protease: inconclusive; BoNT F protease: 5; Anthrax LF prot: -1; Autofluor counter: 21882*

How did CCOc1cccc(-c2nn3c(-c4ccco4)nnc3s2)c1 do in these assays?
BoNT A protease: 0; BoNT F protease: 2; Anthrax LF prot: 0; Autofluor counter: 23209*

What do the screens show for `COc1cccc(OCCOc2c(OC)cccc2OC)c1`?
BoNT A protease: 0; BoNT F protease: 37*; Anthrax LF prot: -1; Autofluor counter: 3426

What do the screens show for `COc1ccc(C(=O)N2CCCC(Nc3ccc(C)c(C)c3)C2)c(OC)n1` (stereo not drawn)?
BoNT A protease: -1; BoNT F protease: 4; Anthrax LF prot: -3; Autofluor counter: 6036

How did COC(=O)c1ccccc1NC(=O)NC1CCCC1 do in these assays?
BoNT A protease: 0; BoNT F protease: 0; Anthrax LF prot: -1; Autofluor counter: 2246

What do the screens show for `COC(=O)c1ccc(-n2c(C)cc(/C=N/n3cnnc3)c2C)cc1`?
BoNT A protease: 1; BoNT F protease: 0; Anthrax LF prot: 0; Autofluor counter: 3597

What do the screens show for `COc1ccc(OC)c(NC(=O)C2CCN(c3ncccn3)CC2)c1`?
BoNT A protease: 1; BoNT F protease: -1; Anthrax LF prot: -4; Autofluor counter: 19922*

How did Brc1cccc(-c2nnc3sc(CN4CCCCC4)cn23)c1 do in these assays?
BoNT A protease: 0; BoNT F protease: -7; Anthrax LF prot: 0; Autofluor counter: 9738

How did Cc1ccc2nc3c(cc(C(N)=S)c(=N)n3CCCOC(C)C)c(=O)n2c1 do in these assays?
BoNT A protease: 45*; BoNT F protease: -9; Anthrax LF prot: 13; Autofluor counter: 13411

What do the screens show for `Clc1ccc2oc(-c3cccnc3NCc3ccccc3)nc2c1`?
BoNT A protease: 4; BoNT F protease: 2; Anthrax LF prot: 3; Autofluor counter: 19024*

Results for COc1cccc(CN2CCN(Cc3cc(OC)c(OC)cc3[N+](=O)[O-])CC2)c1 ?
BoNT A protease: inconclusive; BoNT F protease: 14; Anthrax LF prot: -13; Autofluor counter: 16274*

Results for O=C(Cc1ccccc1)N1CCCC(c2nc(-c3ccc(S(=O)(=O)N4CCCC4)cc3)no2)C1 (stereo not drawn) ?
BoNT A protease: -2; BoNT F protease: 4; Anthrax LF prot: -5; Autofluor counter: 10698

What do the screens show for `Cc1ccc(S(=O)(=O)CC2CSc3nc(N)cc(=O)n32)cc1` (stereo not drawn)?
BoNT A protease: inconclusive; BoNT F protease: 2; Anthrax LF prot: -1; Autofluor counter: 21227*

Results for O=C(c1ccc(=O)oc1)N1CCN(C(c2ccccc2)c2ccccc2)CC1 ?
BoNT A protease: inconclusive; BoNT F protease: -4; Anthrax LF prot: -3; Autofluor counter: 23517*

Results for Cc1ccc(OCC(=O)NCCCNC(=O)c2ccncc2)cc1 ?
BoNT A protease: 0; BoNT F protease: -14; Anthrax LF prot: -5; Autofluor counter: 4035

Results for COc1cccc(NC(=O)COC(=O)c2c3c(nc4ccccc24)CCC(C)C3)c1 (stereo not drawn) ?
BoNT A protease: 4; BoNT F protease: 0; Anthrax LF prot: 0; Autofluor counter: 19387*

How did CC(C)(C)NC(=O)C(c1ccccc1F)N(Cc1ccco1)C(=O)c1csnn1 (stereo not drawn) do in these assays?
BoNT A protease: -1; BoNT F protease: 1; Anthrax LF prot: -1; Autofluor counter: 16964*

How did CN(C)S(=O)(=O)c1ccc(S(=O)(=O)N(Cc2ccco2)Cc2ccccc2Cl)cc1 do in these assays?
BoNT A protease: -1; BoNT F protease: -8; Anthrax LF prot: 0; Autofluor counter: 10976

How did Cc1ccc(S(=O)(=O)CNC(=S)c2cccc(C)c2)cc1 do in these assays?
BoNT A protease: -1; BoNT F protease: -7; Anthrax LF prot: -2; Autofluor counter: 10274

Results for CN1/C(=C/C2CC(=O)N(c3cccc4ccccc34)C2=O)C(C)(C)c2ccccc21 (stereo not drawn) ?
BoNT A protease: 16; BoNT F protease: 16; Anthrax LF prot: -12; Autofluor counter: 20679*

How did O=C(COC(=O)[C@@H]1CCCN1S(=O)(=O)c1ccccc1F)NCc1ccc2c(c1)OCO2 do in these assays?
BoNT A protease: 5; BoNT F protease: 12; Anthrax LF prot: 6; Autofluor counter: inconclusive

What do the screens show for `COc1ccc(CNC(=O)CN2C(=O)NC(C)(c3cccc(Br)c3)C2=O)cc1` (stereo not drawn)?
BoNT A protease: -1; BoNT F protease: 28; Anthrax LF prot: 8; Autofluor counter: 3901

Results for c1ccc(Nc2c3c(nc4ncnn24)CCC3)cc1 ?
BoNT A protease: 0; BoNT F protease: 4; Anthrax LF prot: 3; Autofluor counter: 10506

What do the screens show for `COC(=O)c1ccc2c(=O)n(CCO)c(=S)[nH]c2c1`?
BoNT A protease: 0; BoNT F protease: 4; Anthrax LF prot: 2; Autofluor counter: 8136

Results for O=P(Nc1ccccc1Cl)(c1ccccc1)c1nc2c(s1)CCCC2 (stereo not drawn) ?
BoNT A protease: -3; BoNT F protease: -9; Anthrax LF prot: -2; Autofluor counter: 17289*

What do the screens show for `CC(Sc1n[nH]c(-c2cccs2)n1)C(=O)Nc1ccc(C(N)=O)cc1` (stereo not drawn)?
BoNT A protease: -3; BoNT F protease: -5; Anthrax LF prot: 6; Autofluor counter: 8114

Results for CNCc1ccccc1OCC(=O)Nc1ccccc1OC ?
BoNT A protease: -4; BoNT F protease: -5; Anthrax LF prot: -2; Autofluor counter: 17627*

How did O=C(Nc1ccsc1C(=O)N1CCCCCC1)c1ccccc1 do in these assays?
BoNT A protease: -1; BoNT F protease: -2; Anthrax LF prot: 0; Autofluor counter: 16715*

What do the screens show for `O=C1C2CC=C(Cl)CC2C(=O)N1CCC[n+]1ccccc1` (stereo not drawn)?
BoNT A protease: inconclusive; BoNT F protease: 2; Anthrax LF prot: -1; Autofluor counter: 19255*
